Screening results as filed in PubChem.
Hits are enriched below; roughly 18% of the tested compounds scored in any of these assays.
IL-1B inflam inh = inhibitors of inflammasome signaling (IL-1 beta secretion); THP-1 LPS/ATP IL-1B secretion, AlphaLISA, 16 h; active compounds read low; activity change, % at 57.5 µM; 4.7% of 360,000 active; AID 743279; in the data active = activity change below about -50%; inconclusive = mostly about -30% to -49%
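Secreted IL-1B measured by AlphaLISA bead assay after 16 h compound exposure of THP-1 cells; compounds (final up to 57.5 uM) added 1 h before LPS (250 ng/mL) and ATP (1.25 mM) stimulation; lower signal means less secretion.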
TDP1 cell noCPT = qHTS for Inhibitors of human tyrosyl-DNA phosphodiesterase 1 (TDP1): qHTS in cells in absence of CPT; DT40 Tdp1-/- hTDP1 cells, no CPT, ATP luminescence, 48 h; Potency, µM (series often up to 46.2 µM), without a hit: top-dose activity change, negative = growth inhibition, actives largely listed as inhibitors; 15% of 420,000 active; note: potency is the fitted concentration of half-maximal effect; nearly all actives have a fitted effect of over 55% in size
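No-CPT arm: Tdp1-/-;hTDP1 DT40 cells (400/well) plus compounds, incubated ≥48 hr at 37 °C. Readout CellTiter-Glo luminescence.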
CtBP-E1A blk = blocks the CtBP interaction with E1A. AlphaScreen GST-E1A/His-CtBP binding, 1536-well; active compounds read low. activity change, % (test concentration not listed). 0.49% of 340,000 active; in the data active = activity change below about -65%; inconclusive = mostly about -30% to -63%
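In 5 uL wells, 23 nL compound meets equimolar GST-E1A and His-CtBP (5X stock 125 nM each) for 2 h, 37 °C. Beads (5X, 50 ug/mL) then 1 h, 37 °C, dark.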
TDP1 block = blocks human tyrosyl-DNA phosphodiesterase 1 | Potency, µM (top dose mostly 130 µM), inactives show at the top dose activity change, negative = inhibition, most hits filed as inhibitors | AID 485290 | recombinant TDP1, AlphaScreen DNA substrate cleavage | 0.28% of 350,000 active | Q9NUW8; note: potency is the fitted concentration of half-maximal effect; nearly all actives have a fitted effect of over 40% in size
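Steps: enzyme plus compound, 15 min RT; add biotin/phosphotyrosine-FITC oligonucleotide (15 nM final), react 5 min; add donor/acceptor beads (10 ug/ml final), 10 min; read AlphaScreen. Tdp1 at 1 nM final.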
DT40 TDP1 CPT = DT40-hTDP1 cell growth loss with CPT; chicken DT40 Tdp1-/-;hTDP1 cells + 20 nM CPT, ATP luminescence, 48 h; Potency, µM (titrated, usually from 46.2 µM), for inactives: top-dose activity change, negative = growth inhibition, actives largely listed as inhibitors; 12% of 420,000 active; note: potency is the fitted concentration of half-maximal effect; nearly all actives have a fitted effect of over 55% in size
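Chicken DT40 Tdp1-/- cells complemented with human TDP1, 400 cells/well, exposed to compounds plus 20 nM camptothecin for at least 48 h at 37 C; viability read as ATP content by CellTiter-Glo luminescence.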
Six1-Eya2 blk = inhibitors of human Six1/Eya2 interaction; 0.56% of 360,000 active; AlphaScreen GST-Six1/His-Eya2 binding, biochemical; active compounds read low; Q15475+O00167; AID 651725; activity change, % (test concentration not listed); in the data active = activity change below about -65%; inconclusive = mostly about -30% to -63%
Target sequence (O00167 whole entry, looked up): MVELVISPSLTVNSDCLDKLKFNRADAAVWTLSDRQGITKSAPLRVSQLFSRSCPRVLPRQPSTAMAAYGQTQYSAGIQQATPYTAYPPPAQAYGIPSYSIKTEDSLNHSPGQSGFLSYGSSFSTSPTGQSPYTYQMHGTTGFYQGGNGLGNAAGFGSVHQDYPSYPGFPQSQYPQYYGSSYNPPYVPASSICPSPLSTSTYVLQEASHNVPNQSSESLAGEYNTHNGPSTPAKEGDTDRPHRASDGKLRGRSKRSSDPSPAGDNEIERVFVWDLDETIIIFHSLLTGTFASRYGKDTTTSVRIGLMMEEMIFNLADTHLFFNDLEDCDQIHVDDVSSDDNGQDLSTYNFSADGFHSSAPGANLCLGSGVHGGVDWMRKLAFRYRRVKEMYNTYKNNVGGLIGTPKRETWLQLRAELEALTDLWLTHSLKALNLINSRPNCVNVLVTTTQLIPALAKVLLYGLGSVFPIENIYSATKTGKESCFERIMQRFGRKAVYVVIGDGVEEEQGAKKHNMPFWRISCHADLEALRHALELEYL
Target sequence (Q15475 whole entry, looked up): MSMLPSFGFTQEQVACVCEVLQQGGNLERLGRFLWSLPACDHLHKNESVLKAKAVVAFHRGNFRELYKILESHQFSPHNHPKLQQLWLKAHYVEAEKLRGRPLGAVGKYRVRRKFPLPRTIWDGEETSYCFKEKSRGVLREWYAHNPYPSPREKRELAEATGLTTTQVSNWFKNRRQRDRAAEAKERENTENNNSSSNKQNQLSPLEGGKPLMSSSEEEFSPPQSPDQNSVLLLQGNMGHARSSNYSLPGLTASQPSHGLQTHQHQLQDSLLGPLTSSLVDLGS
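AlphaScreen with GST-Six1 and His-Eya2 (5X mix: 250 nM and 500 nM), glutathione donor and nickel acceptor beads; buffer 50 mM Tris pH 8.0, 300 mM NaCl, 1 mM TCEP; 1 h at 37 C in the dark.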
Active calls of the source: *; i = inactive; u = inconclusive; x = no result given; [ ] = remark or other dose. Unless noted, calls come from the whole dose curve; as a rule, active = well fitted curve in the direction sought with a large enough effect; inconclusive = small, poorly fitted or top-dose-only effect, or another doubt; inactive = no such curve, though single readings can be large; an effect the other way counts as inactive or inconclusive. % is set by controls: 0 for no effect and ±100 for the full control effect.

SMILES | IL-1B inflam inh | TDP1 cell noCPT | CtBP-E1A blk | TDP1 block | DT40 TDP1 CPT | Six1-Eya2 blk
COc1ccc(C(CNC(=O)c2cccc(S(=O)(=O)N3CCCC(C)C3)c2)N(C)C)cc1 (centres undefined) | -55* | -23% | -7 | 2% | u | -1
Cc1ccc(/C=N/NC(=O)CSc2nnc(-c3ccc(Cl)cc3)n2-c2ccccc2)o1 | 1 | u | -14 | 5% | u | -5
CSCCNC(=O)c1ccc(OC2CCN(S(=O)(=O)N(C)C)CC2)cc1 | -11 | 2% | 7 | x | -12% | 0
COCCn1c(N)c(N(Cc2ccccc2)C(=O)c2ccc(N3CCCC3=O)cc2)c(=O)[nH]c1=O | -5 | 30% | -12 | x | -11% | 7
O=C(Cc1cccs1)Nc1nc(-c2ccccc2)cs1 | -70* | 8.2µM* | 3 | 3% | 23µM* | 0
C=CCn1c2ccccc2c(=O)c2cc(C#Cc3cc(OC)cc(OC)c3)ccc21 | 0 | u | 81 | -9% | 16µM* | 85
Cc1ccc(-c2nnc(Oc3ccc(NC(=O)c4ccccc4)cc3)c3ccccc23)cc1 | -11 | u | -18 | 3% | u | 4
CCOC(=O)[C@H]1[C@H]2COc3ccc(OC)cc3[C@@H]2N2C(=O)CN(Cc3ccco3)C(=O)[C@@]12C | -18 | -26% | -1 | 3% | u | -1
COc1ccc(N2CC(C(=O)N/N=C/c3ccc(C)cc3)CC2=O)cc1 (centres undefined) | 57 | 1.6µM* | 0 | -4% | 1.3µM* | 1
COc1cccc(CN2CC(C(=O)NCCc3nccs3)CCC2=O)c1 (centres undefined) | 0 | 1% | -6 | x | -7% | 31
CCOCCCNCc1cn(-c2ccc(F)cc2F)nc1-c1ccccc1C | -77* | 16µM* | 11 | 3% | 15µM* | -8
O=C(Nc1ccc(C2CCCCC2)cc1)C1CCCN(c2ncccn2)C1 (centres undefined) | 11 | -15% | 15 | -2% | -27% | 3
COc1ccc(OCCN2CCC(C(=O)NC(c3ccc(OC)cc3)c3ccccn3)CC2)cc1 (centres undefined) | -8 | -23% | 1 | x | -14% | 5
Cc1ccccc1-c1nc(CS(=O)(=O)CC(=O)NCC(C)c2ccccc2)c(C)o1 (centres undefined) | x | 16µM* | x | 8% | u | x
N#CCC(=O)Nc1nc(-c2ccc3c(c2)OCCO3)cs1 | -4 | u | x | 8% | -19% | -7
O=C(Nc1cccc(Br)c1)Oc1cccc2cccnc12 | -23 | 3.3µM* | u | x | 5.2µM* | -90*
CCOc1cccc2sc(N(CCCN(C)C)C(=O)Cc3ccccc3)nc12 | -26 | 22% | 1 | 6% | -3% | 2
N#C/C(=C\c1ccc(OCc2ccc(Br)cc2)cc1)C(=O)Nc1cccc(C(=O)O)c1 | -21 | -5% | 0 | 22µM* | 25% | 11
Cc1ccc(C)c(NC(=O)Cn2nnc(C(=O)NCCc3ccccc3)c2N)c1 | x | 2% | x | -3% | 6% | x
COc1ccc(S(=O)(=O)N2CCCCC2)cc1NCC(=O)Nc1ccc(C)cc1 | -3 | 9.2µM* | -7 | x | 16µM* | -5
C=CCn1c(SCCOc2ccccc2)nnc1C(C)NC(=O)c1ccccc1 (centres undefined) | -4 | -7% | 5 | 2% | u | -4
CCOc1ccc(C(=O)NCC(=O)Nc2cc(C)ccn2)cc1OCC | u | 24% | -2 | 0% | 2% | -3
COc1ccc(C(=O)Nc2ccccc2C(=O)Nc2ccncc2)cc1 | -18 | 16µM* | 6 | 4% | u | 1
COc1ccc(C(=O)Cc2ccc(OC)c(OC)c2)c(OC)c1 | u | u | 7 | -7% | u | 0
Cc1cc(-c2ccccc2)cc(-c2ccccc2)[n+]1C | 3 | 8.2µM* | -2 | 6% | 10µM* | 6
SMILES | IL-1B inflam inh | TDP1 cell noCPT | CtBP-E1A blk | TDP1 block | DT40 TDP1 CPT | Six1-Eya2 blk
CN(C)c1ccccc1C(=O)c1ccccc1N(C)C | 24 | 4.1µM* | -22 | 8% | 4.6µM* | -10
CN(CC(=O)Nc1ccc(N2CCOCC2)cc1)C(=O)CCc1ccccc1Cl | 9 | -29% | 0 | 0% | u | 0
COC(=O)c1cc(C(=O)Nc2nc3ccccc3[nH]2)cc([N+](=O)[O-])c1 | 19 | 23µM* | -3 | 9% | -24% | -9
Cc1sc2ncnc(NCc3ccco3)c2c1C | -59* | 16µM* | -20 | x | 10µM* | -11
COc1ccc(-c2csc(NC(=O)CS(=O)(=O)c3ccccc3)n2)cc1OC | u | 16µM* | 1 | x | u | -14
OC(COCCC12CC3CC(CC(C3)C1)C2)CN1CCCC1 (centres undefined) | -2 | u | -21 | -2% | 18µM* | 2
COc1ccc2[nH]c3c(=O)n(CCCC(=O)NC4CCCCC4C)c(=S)[nH]c3c2c1 (centres undefined) | 5 | u | 2 | -8% | u | -7
CC(=O)c1cccc(-c2ccnc3c2CC(C(=O)NCc2ccco2)O3)c1 (centres undefined) | 53 | 0.82µM* | -4 | x | 0.82µM* | -2
CS(=O)(=O)N1CCc2cc(-c3csc(NC(=O)Cc4cccs4)n3)ccc21 | -65* | 8.2µM* | -17 | 5% | 13µM* | -11
COc1ccc(Cn2cc(S(=O)(=O)c3ccc(C)cc3)c(=O)c3cc(F)ccc32)cc1 | x | -13% | x | 1% | -24% | x
Cc1ccc(CCNC(=O)CCn2ccc3cc(S(=O)(=O)N4CCCC4)ccc32)cc1 | 1 | u | -13 | 1% | u | 3
Cc1cccc(C(=O)NCc2nnc(SCC(=O)Nc3nnc(C)s3)n2C)c1 | 9 | 0% | 3 | x | 19% | 0
CN1C(=O)C(O)(CC(=O)/C=C/c2ccco2)c2ccccc21 (centres undefined) | -4 | -16% | 8 | 0% | 4% | 6
CCCC[C@@H]1C[C@H]1C(NC(=O)c1cccs1)c1ccc(-c2ccccc2)cc1 (some centres undefined) | x | x | x | 3% | x | x
COc1cc(-c2cnc3c(NC=O)cc(-c4cccc(C(F)(F)F)c4)cn23)cc(OC)c1OC | 24 | 5.2µM* | 0 | x | 5.8µM* | -17
COc1cccc(-c2nnc(SCc3ccccn3)n2C)c1 | 5 | 4% | -6 | 7% | 2% | -1
COC(=O)c1cc2occc2n1CC(=O)Nc1cccc(SC)c1 | x | -18% | x | 1% | 1% | x
COc1ccc(-c2cccc(-c3nc4ccc(Cl)cn4c3NC3CCCCC3)c2)cc1 | -13 | 21µM* | 5 | 3% | 18µM* | 0
O=C(Nc1ccccc1Cl)OCC#CCOC(=O)Nc1ccccc1Cl | 7 | 0% | 6 | x | -23% | 6
